Compound activity (PubChem BioAssay)
Rce1 inh = inhibitors of yeast Ras-converting enzyme | calls only | AID 2563 | yeast membranes, quenched prenylated peptide cleavage fluorescence | Q03530 | hit rate 0.27% among 290,000;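 active = fall in fluorescence gain of 50% or more versus controls, with final raw signal at or below 3038400; inconclusive = same 50% fall but final raw signal above 3038400; inactive = fall in fluorescence gain under 50%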;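 note: plate controls were neutral control wells for no effect and wells lacking membranes for full effect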
Target sequence (Q03530 whole entry, looked up): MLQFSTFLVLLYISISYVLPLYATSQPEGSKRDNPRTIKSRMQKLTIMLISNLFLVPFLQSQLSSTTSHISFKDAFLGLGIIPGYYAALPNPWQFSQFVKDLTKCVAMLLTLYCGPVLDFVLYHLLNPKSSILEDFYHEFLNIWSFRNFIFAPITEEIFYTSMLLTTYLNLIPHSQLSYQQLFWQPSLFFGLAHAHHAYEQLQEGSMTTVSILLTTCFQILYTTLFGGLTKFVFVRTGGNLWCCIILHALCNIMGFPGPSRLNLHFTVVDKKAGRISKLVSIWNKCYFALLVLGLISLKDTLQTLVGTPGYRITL
TMEM16A act = activators or potentiators of mouse TMEM16A chloride channel | Q8BHY3 | HEK293 TMEM16A/YFP-H148Q/I152L, iodide quench fluorescence; stronger effect = lower value | B-score at 10 µM | hit rate 0.3% among 340,000 | AID 623877;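 active = fluorescence-ratio B-score plate-corrected deviation score at least 3 library SD below zero, with starting fluorescence score within 5 deviations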;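 note: channel opened by trigger with iodide after compound preincubation; score built on the fluorescence ratio of max minus min over baseline; more negative score means more quench and so TMEM16A activation or potentiation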
Kir21 block = blocks the mouse Kir2.1 inward-rectifier potassium channel | B-score at 10 µM | AID 1672 | HEK293-Kir2.1, FluxOR thallium flux fluorescence; stronger effect = lower value | hit rate 0.85% among 310,000;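 active = fluorescence ratio B-score at or below minus 3 SD of library scores, with starting-brightness B-score within 2 SD, cut at about -4.2 in these data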;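 note: channel flux triggered by added potassium and thallium sulfate stimulus; B-score of peak minus minimum fluorescence over baseline after thallium stimulus; more negative B-score means stronger Kir2.1 block with less thallium influx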
Target sequence (P35561 whole entry, looked up): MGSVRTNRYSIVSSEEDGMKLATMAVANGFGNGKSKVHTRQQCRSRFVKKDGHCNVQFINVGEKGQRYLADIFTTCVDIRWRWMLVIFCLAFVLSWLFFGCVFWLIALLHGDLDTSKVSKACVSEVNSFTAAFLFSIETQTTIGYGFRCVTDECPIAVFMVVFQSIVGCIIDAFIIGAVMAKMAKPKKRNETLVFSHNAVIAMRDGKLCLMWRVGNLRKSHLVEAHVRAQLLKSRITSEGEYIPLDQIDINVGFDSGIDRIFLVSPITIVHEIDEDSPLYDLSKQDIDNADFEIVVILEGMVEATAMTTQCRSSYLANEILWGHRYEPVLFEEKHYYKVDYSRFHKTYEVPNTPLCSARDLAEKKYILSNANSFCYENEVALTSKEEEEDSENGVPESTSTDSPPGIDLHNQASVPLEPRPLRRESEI
TMEM16A inh = blocks the mouse calcium-activated chloride channel TMEM16A | Q8BHY3 | HEK293 TMEM16A/YFP iodide influx fluorescence, ionomycin | normalized B-score (activity score, 25-100; higher = stronger inhibition) at 10 µM | hit rate 1.2% among 310,000 | AID 588511;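 active = ratio plate-corrected score three or more library SD toward inhibition, starting fluorescence score within five deviations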;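 note: score derived from kinetic fluorescence span divided by baseline fluorescence per well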
CHT block = human CHT choline transport inhibition | Q9GZV3 | B-score at 10 µM | CHT-expressing cells, membrane potential dye, choline response; stronger effect = lower value | hit rate 0.86% among 310,000 | AID 488975;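 active = B-score over 3 SD under the library average, and starting fluorescence ratio not unusually high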;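 note: choline stimulus applied at its EC90 after an EC20 pre-addition; B-score computed on integrated fluorescence ratio after choline addition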
CHT PAM = allosterically activates the human high affinity choline transporter. hit rate 0.49% among 310,000. B-score at 10 µM. Q9GZV3. CHT-expressing cells, membrane potential dye, choline EC20; stronger effect = higher value; LV-AA mutant CHT in HEK293 cells;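 active = initial fluorescence not abnormally high and integrated response B-score, plate-corrected, over 3 SD above library mean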
CHT act confirm = human CHT activation, confirmatory screen | shares compounds with CHT PAM | CHT-expressing cells, membrane potential dye fluorescence (FDSS); % of choline EC20–EC90 response window; HEK293 expressing CHT LV-AA mutant; choline added at its EC20 | activation, % at 10 µM | hit rate 91% among 2,500 | AID 504833;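 active = primary screen active, with duplicate mean activation above negative control mean plus 3 SD, cut at about 11% in these data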
HEK293 MP dye = counter-screen for CHT activators: effect in parental HEK293 cells; shares compounds with CHT PAM; ratio readout change at 10 µM, hits read low; hit rate 62% among 2,500; membrane potential dye fluorescence (FDSS); measured after EC20 choline addition;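 active = duplicate-averaged ratio beyond 3 SD from buffer wells, up or down, though filed actives are nearly all decreases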
TMEM16A reconf = re-confirmation of mouse TMEM16A chloride channel inhibitors. shares compounds with TMEM16A inh. inhibition, % at 10 µM. HEK293 TMEM16A/YFP-H148Q, iodide quench fluorescence; ionomycin added to raise cell calcium. hit rate 39% among 2,300. AID 652189;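 active = mean duplicate percent inhibition, scaled so buffer wells are 0 and the reference blocker 100, over three buffer SD above buffer mean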
TMEM16A Ca cntr = calcium mobilization counter-screen hit for TMEM16A inhibitor series; shares compounds with TMEM16A inh; TMEM16A/YFP HEK293, Fluo4 calcium mobilization; calcium response (% of ionomycin), % at 10 µM; hit rate 2% among 2,300;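 active = duplicate-averaged calcium signal over 20% of the ionomycin maximum, relative to buffer baseline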;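 note: each well's signal is peak minus trough fluorescence divided by its pre-addition baseline; 0% = buffer wells and 100% = ionomycin wells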
YFP-HEK293 quench = counter-screen for TMEM16A inhibitors: effect in parental YFP-HEK293 cells; YFP ratio F(max-min)/F0 at 10 µM; iodide YFP quench, ionomycin; shares compounds with TMEM16A inh; 2,300 tested, under 10 active;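 active = yellow fluorescent protein signal ratio exceeding the buffer control mean by over 5 SD of those controls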;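 note: ratio is mean of duplicate wells from kinetic YFP trace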
ClC-1 rat inh = blocks the rat ClC-1 voltage-dependent chloride channel | 2,300 tested, under 10 active | shares compounds with TMEM16A inh | CHO ClC-1-YFP, iodide influx fluorescence quench; iodide control reads 0, buffer control 100 | ratio percent, % at 10 µM | AID 652236;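 active = duplicate-mean ratio percent above the mean of iodide-only control wells, which defines zero, plus 5 of their SD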;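 note: higher percent means stronger block of ClC-1 iodide influx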
* = called active by the depositor; i = inactive; ? = inconclusive; · = not tested or not shown; + = active, no number. Sampled rows, rich in hits. Any-hit rate of the full collection: about 3.2%.

SMILES | Rce1 inh | TMEM16A act | Kir21 block | TMEM16A inh | CHT block | CHT PAM | CHT act confirm | HEK293 MP dye | others
CCCCSC1=NN1c1nc(N)nc(C)c1CC | i | i | -0.44 | i | i | i | · | ·
CCN(CC)c1ccc(N=Cc2c(O)n(-c3ccc(Cl)cc3)c(=O)[nH]c2=O)cc1 | i | i | -0.43 | i | i | i | · | · | TMEM16A reconf=i;TMEM16A Ca cntr=i;YFP-HEK293 quench=-0.85;ClC-1 rat inh=10
CN1CCC(c2c[nH]c3ccc(O)cc23)CC1 | · | i | · | · | · | · | · | ·
C[n+]1c(-c2ccccc2)cc(-c2ccc(Cl)cc2)cc1-c1ccccc1 | i | i | -3.2 | i | i | 7.2* | 30* | -29*
Cc1ccc(N=Cc2c(O)n(-c3ccc(C)cc3)c(=O)[nH]c2=O)cc1 | i | i | 1.7 | i | i | i | · | ·
O=c1[nH]c(=O)n(CCC2=CCCCC2)c(O)c1C=NC1CCN(Cc2ccccc2)CC1 | · | i | · | 25* | i | i | · | · | TMEM16A reconf=i;TMEM16A Ca cntr=i;YFP-HEK293 quench=-0.96;ClC-1 rat inh=-7
CCOc1cc(-c2nc3c(C)cccn3c2NCC2CCCO2)ccc1O (stereo not given) | + | i | 0.28 | i | i | 6.4* | 56* | -34*
CCN(CC)CCN1Cc2ccccc2C1=N | i | i | 2 | i | i | 11* | 75* | -73*
Cc1ccc(OP2(=O)Nc3cc(C)c(C)cc3S2)cc1 (stereo not given) | · | i | · | · | · | · | · | ·
c1ccc(CCN2CCC(N3CCN(c4ccccc4)CC3)CC2)cc1 | i | i | -0.03 | 25* | i | i | · | · | TMEM16A reconf=i;TMEM16A Ca cntr=i;YFP-HEK293 quench=-1.4;ClC-1 rat inh=2
O=[N+]([O-])c1ccc(N2CCCCCC2)c2ncccc12 | i | i | -0.15 | 25* | i | i | · | · | TMEM16A reconf=i;TMEM16A Ca cntr=i;YFP-HEK293 quench=-0.88;ClC-1 rat inh=1
COC(=O)C1=C(c2c(C)noc2C)C[C@@H]2CC[C@H]1N2C(=O)NC1CCCCC1 | · | i | · | · | · | · | · | ·
Cc1cc(C)[n+](CCCC[n+]2c(C)cc(C)cc2C)c(C)c1 | i | i | 0.02 | i | i | 7.9* | 73* | -99*
O=[N+]([O-])c1ccc(N2CCCC2)cc1N/N=C1\CN2CCC1CC2 | i | i | 0.84 | i | i | 6.5* | 55* | -73*
CCCC1C(C#N)=C(N)Oc2c1c(=O)oc1ccccc21 (stereo not given) | i | i | 0 | i | i | i | · | ·
O=[N+]([O-])c1ccc(N2CCNCC2)cc1NCC1CCCO1 (stereo not given) | i | i | -0.45 | i | i | 9* | 56* | -66*
COc1cc2c3c(c1OC)-c1cc(O)ccc1CC3NCC2 (stereo not given) | i | i | -0.11 | i | i | i | 48* | -42*
O=[N+]([O-])c1ccc(N2CCCC(C(F)(F)F)C2)c2ccncc12 (stereo not given) | i | i | -0.05 | 100* | i | i | · | · | TMEM16A reconf=20%*;TMEM16A Ca cntr=i;YFP-HEK293 quench=-0.88;ClC-1 rat inh=-24
CCOC(=O)c1ccc(-[n+]2c(-c3ccccc3)cc(-c3ccccc3)cc2-c2ccccc2)cc1 | i | -14* | -11* | i | i | 7.7* | 63* | i
c1ccc(CNCCc2c[nH]c3ccccc23)cc1 | i | i | -0.43 | i | i | i | · | ·
CCOc1cccc(C2NCc3ccccc3-n3cccc32)c1O (stereo not given) | i | i | -0.34 | i | i | i | · | ·
CN1C(C(=O)N2CCC3(CC2)OCCO3)=CC(c2ccc(F)cc2)=NS1(=O)=O | i | i | 1.7 | i | i | i | · | ·
COCCN1Cc2cc(=O)n3c([nH]c4ccccc43)c2C1=N | i | i | 0.1 | i | i | i | 53* | -42*
Oc1ccc2c3c1OC1c4oc5ccccc5c4C[C@@]4(O)[C@@H](C2)N(CC2CC2)CC[C@]314 (stereo not given in full) | · | i | · | · | · | · | · | ·
Cc1cc(N2CCOCC2)nc2ccc(NC(=O)CCC(=O)N3CCC4(CC3)OCCO4)cc12 | ? | i | 0.01 | i | i | i | 53* | -38*
SMILES | Rce1 inh | TMEM16A act | Kir21 block | TMEM16A inh | CHT block | CHT PAM | CHT act confirm | HEK293 MP dye | others
Cc1ccc(-c2cc(-c3ccc(C)cc3)[n+](-c3ccc(C(=O)[O-])cc3)c(-c3ccc(C)cc3)c2)cc1 | i | i | -8.2* | i | i | 9.7* | 12* | -35*
COc1ccc(C(=O)OC2C[C@H]3CC[C@H](C2)N3C)cc1OC (stereo not given in full) | · | i | · | i | i | 6.6* | 40* | -32*
CNC(=S)N(C)CCc1cc2c(c(OC)c1/C=C1/C(=O)NC(=O)N(C)C1=O)OCO2 | i | i | 0.13 | i | i | 6.6* | 37* | -54*
COC(=O)C1=C(c2c(C)noc2C)C[C@@H]2CC[C@H]1N2C(=O)NCc1ccc(C(F)(F)F)cc1 | · | i | · | · | · | · | · | ·
C(#CCN1CCOCC1)COCC#Cc1ccccc1 | i | i | -2.2 | i | i | i | · | ·
O=[N+]([O-])c1ccc(C(c2ccc([N+](=O)[O-])cc2)c2ccc([N+](=O)[O-])cc2)cc1 | · | i | · | · | · | · | · | ·
O=C1NC(=O)C(Nc2ccccc2)C(=O)N1 | · | i | · | · | · | · | · | ·
